Measurements from PubChem BioAssay (EPA / NIEHS).
The source made the active and inactive calls. How the source made its calls: active means hit-call score of the fitted dose curve at least 0.9, where 1 is the maximum; inactive means score below 0.9.

Columns and labels:
[1] = read-out: TIMP metallopeptidase inhibitor 1 (TIMP1), TIMP1 (gene 7076); assay: BSK_hDFCGF_TIMP1: BioMAP Diversity Plus: hDFCGF Assay for TIMP metallopeptidase inhibitor 1 (TIMP1) Biomarker Activity (AID 2283062); settings: primary human foreskin fibroblasts; actives raise or lower the signal
How it was run: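 Fibroblasts from human foreskin are treated with test chemical and harvested at 24 h. TIMP-1 is quantified by ELISA, and gain or loss of signal is scored against DMSO.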

[2] = read-out: Monokine induced gamma interferon (MIG), CXCL9 (gene 4283); assay: BSK_hDFCGF_MIG: BioMAP Diversity Plus: hDFCGF Assay for Monokine induced gamma interferon (MIG) Biomarker Activity (AID 2283063); settings: primary human foreskin fibroblasts; actives raise or lower the signal
How it was run: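 MIG signal, determined by ELISA, reflects 24 h chemical exposure of human skin primary fibroblasts. DMSO serves as negative control and baseline.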

[3] = read-out: Matrix Metallopeptidase 1 (MMP1), MMP1 (gene 4312); assay: BSK_hDFCGF_MMP1: BioMAP Diversity Plus: hDFCGF Assay for Matrix Metallopeptidase 1 (MMP1) Biomarker Activity (AID 2283064); settings: primary human foreskin fibroblasts; actives raise or lower the signal
How it was run: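 MMP1 levels quantified by ELISA 24 h after dosing human dermal fibroblast cultures, with parallel SRB total-protein staining for overt cytotoxicity. Data fitted in both directions against DMSO baseline.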

[4] = read-out: Vascular cell adhesion molecule 1 (VCAM1), VCAM1 (gene 7412); assay: BSK_hDFCGF_VCAM1: BioMAP Diversity Plus: hDFCGF Assay for Vascular cell adhesion molecule 1 (VCAM1) Biomarker Activity (AID 2283065); settings: primary human foreskin fibroblasts; actives raise or lower the signal
How it was run: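 Cells are dosed, cultured for 24 h, then VCAM-1 is quantified by ELISA; signal increases and decreases are both fitted relative to DMSO.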

[5] = read-out: Plasminogen activator inhibitor-1 (PAI1), SERPINE1 (gene 5054); assay: BSK_hDFCGF_PAI1: BioMAP Diversity Plus: hDFCGF Assay for Plasminogen activator inhibitor-1 (PAI1) Biomarker Activity (AID 2283066); settings: primary human foreskin fibroblasts; actives raise or lower the signal
How it was run: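 ELISA readout of PAI-1 from primary human skin fibroblast cultures, 24 h after compound addition. Gain or loss of signal was fitted bidirectionally against DMSO baseline.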

[6] = read-out: Intercellular Adhesion Molecule 1 (ICAM1), ICAM1 (gene 3383); assay: BSK_KF3CT_ICAM1: BioMAP Diversity Plus: KF3CT Assay for Intercellular Adhesion Molecule 1 (ICAM1) Biomarker Activity (AID 2283067); settings: primary human keratinocytes with fibroblasts; actives raise or lower the signal
How it was run: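 Dose the keratinocyte/fibroblast co-culture, wait 24 h, measure ICAM-1 by ELISA, then fit increases or decreases against DMSO. Cytotoxicity is checked in parallel cultures by SRB total-protein staining.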

[7] = read-out: Interferon-gamma inducible Protein 10 (IP10), CXCL10 (gene 3627); assay: BSK_KF3CT_IP10: BioMAP Diversity Plus: KF3CT Assay for Interferon-gamma inducible Protein 10 (IP10) Biomarker Activity (AID 2283068); settings: primary human keratinocytes with fibroblasts; actives raise or lower the signal
How it was run: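 KF3CT co-culture (keratinocytes + foreskin fibroblasts), 24 h compound, IP-10 by ELISA; bidirectional fit vs DMSO baseline.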

[8] = BSK_KF3CT_SRB: Viability Assessment in the BioMAP Diversity Plus: KF3CT Assay (AID 2283069); settings: primary human keratinocytes with fibroblasts
How it was run: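 Cytotoxicity was gauged by SRB staining (0.1% SRB, 10% TCA fixation, 560 nm) of parallel cultures at 24 h. The cells were primary human skin keratinocytes co-cultured with fibroblasts, and activity was fitted in both directions against DMSO.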

[9] = read-out: Interleukin-1 alpha (IL1a), IL1A (gene 3552); assay: BSK_KF3CT_IL1a: BioMAP Diversity Plus: KF3CT Assay for Interleukin-1 alpha (IL1a) Biomarker Activity (AID 2283070); settings: primary human keratinocytes with fibroblasts; actives raise or lower the signal
How it was run: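 IL-1a was detected by ELISA 24 h after chemical treatment of a co-culture of human skin keratinocytes and foreskin fibroblasts. Gain or loss of signal was fitted against the DMSO baseline.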

[10] = read-out: TIMP metallopeptidase inhibitor 2 (TIMP2), TIMP2 (gene 7077); assay: BSK_KF3CT_TIMP2: BioMAP Diversity Plus: KF3CT Assay for TIMP metallopeptidase inhibitor 2 (TIMP2) Biomarker Activity (AID 2283071); settings: primary human keratinocytes with fibroblasts; actives raise or lower the signal
How it was run: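 ELISA readout of TIMP-2 in keratinocyte plus foreskin fibroblast co-cultures (human skin primary cells), 24 h post-dose. Gain or loss of signal fitted relative to DMSO.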

[11] = read-out: Transforming growth factor beta 1 (TGFb1), TGFB1 (gene 7040); assay: BSK_KF3CT_TGFb1: BioMAP Diversity Plus: KF3CT Assay for Transforming growth factor beta 1 (TGFb1) Biomarker Activity (AID 2283072); settings: primary human keratinocytes with fibroblasts; actives raise or lower the signal
How it was run: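 Read-out: ELISA for TGF-b1 in keratinocyte/foreskin fibroblast human skin co-culture, 24 h after dosing; bidirectional curve fit vs DMSO baseline; gain or loss of signal scored.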

[12] = read-out: C-C motif chemokine 2 (Homo sapiens) (UniProt P13500); assay: BSK_KF3CT_MCP1: BioMAP Diversity Plus: KF3CT Assay for Monocyte Chemoattractant Protein 1 (MCP1/CCL2) Biomarker Activity (AID 2283073); settings: primary human keratinocytes with fibroblasts; actives raise or lower the signal
How it was run: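 Keratinocytes and foreskin fibroblasts were co-cultured, dosed with chemical, and sampled 24 h later. MCP-1 was quantified by ELISA, and the endpoint was analyzed with bidirectional fitting using DMSO as negative control.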

[13] = read-out: Matrix Metallopeptidase 9 (MMP9), MMP9 (gene 4318); assay: BSK_KF3CT_MMP9: BioMAP Diversity Plus: KF3CT Assay for Matrix Metallopeptidase 9 (MMP9) Biomarker Activity (AID 2283074); settings: primary human keratinocytes with fibroblasts; actives raise or lower the signal
How it was run: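 MMP-9 quantified by ELISA after 24 h chemical treatment of primary human skin keratinocyte/fibroblast co-cultures; gain or loss fitted against DMSO, with parallel SRB staining (0.1% SRB, 560 nm) for overt cytotoxicity.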

[14] = read-out: E-selectin (Homo sapiens) (UniProt P16581); assay: BSK_LPS_Eselectin: BioMAP Diversity Plus: LPS Assay for Eselectin Biomarker Activity (AID 2283077); settings: primary human HUVEC with PBMC; actives raise or lower the signal
How it was run: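 Signal of E-selectin, detected by ELISA, served as the endpoint; cells were umbilical vein endothelium with PBMC, read 24 h after treatment. DMSO defined baseline, and both increases and decreases were fitted.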

[15] = read-out: Interleukin-8 (IL8), CXCL8 (gene 3576); assay: BSK_LPS_IL8: BioMAP Diversity Plus: LPS Assay for Interleukin-8 (IL8) Biomarker Activity (AID 2283078); settings: primary human HUVEC with PBMC; actives raise or lower the signal
How it was run: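 Endothelial cells and PBMC from human donors are co-cultured, treated with chemicals and LPS, then assayed for IL-8 by ELISA after 24 h. Parallel SRB staining (0.1% SRB after 10% TCA fixation, 560 nm) flags cytotoxicity.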

[16] = BSK_LPS_SRB: Viability Assessment in the BioMAP Diversity Plus: LPS Assay (AID 2283079); settings: primary human HUVEC with PBMC;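 further: total protein by sulforhodamine B absorbance as a cytotoxicity measure; measured one day after compound addition; fitted in both directions against DMSO so loss or gain of signal counts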
How it was run: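 Overt cytotoxicity was gauged by sulforhodamine B total-protein staining in a primary human vascular endothelial and mononuclear cell co-culture 24 h post-dosing. Activity was fitted in both directions relative to DMSO.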

[17] = read-out: Monocyte Chemoattractant Protein-1 (MCP1), CCL2 (gene 6347); assay: BSK_LPS_MCP1: BioMAP Diversity Plus: LPS Assay for Monocyte Chemoattractant Protein-1 (MCP1) Biomarker Activity (AID 2283081); settings: primary human HUVEC with PBMC; actives raise or lower the signal
How it was run: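 LPS-stimulated HUVEC/PBMC co-culture; chemical, 24 h; MCP-1 by ELISA; bidirectional fit vs DMSO; cytotoxicity via SRB (0.1% stain, 10% TCA fix, 560 nm) in parallel wells.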

CD40, CD40 (gene 958) = assay: BSK_LPS_CD40: BioMAP Diversity Plus: LPS Assay for CD40 Biomarker Activity (AID 2283076); settings: primary human HUVEC with PBMC; actives raise or lower the signal
How it was run: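 CD40 signal, measured by ELISA, is fitted in both directions relative to DMSO vehicle. The system is an LPS-driven human vascular primary co-culture of endothelial cells and PBMC, sampled 24 h after compound addition.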

Measured: outcome

Sequence of E-selectin (Homo sapiens) (P16581 whole entry, looked up): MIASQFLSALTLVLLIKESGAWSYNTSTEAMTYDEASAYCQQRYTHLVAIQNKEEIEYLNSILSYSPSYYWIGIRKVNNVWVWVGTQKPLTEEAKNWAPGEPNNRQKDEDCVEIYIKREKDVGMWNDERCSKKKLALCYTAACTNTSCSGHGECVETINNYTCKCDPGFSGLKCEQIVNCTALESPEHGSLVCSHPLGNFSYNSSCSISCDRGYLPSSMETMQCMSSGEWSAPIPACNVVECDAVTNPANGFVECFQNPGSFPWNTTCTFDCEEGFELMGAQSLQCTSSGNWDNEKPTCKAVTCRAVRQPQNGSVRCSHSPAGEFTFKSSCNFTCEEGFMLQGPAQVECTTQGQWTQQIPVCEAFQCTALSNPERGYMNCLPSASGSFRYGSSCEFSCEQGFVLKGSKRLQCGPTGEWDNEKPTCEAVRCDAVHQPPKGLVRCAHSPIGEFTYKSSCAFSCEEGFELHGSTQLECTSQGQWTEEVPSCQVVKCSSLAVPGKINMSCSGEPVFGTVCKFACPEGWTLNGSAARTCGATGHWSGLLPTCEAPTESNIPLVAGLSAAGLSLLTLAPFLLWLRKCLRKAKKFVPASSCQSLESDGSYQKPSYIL

CC1(C)NC(=O)N(c2ccc([N+](=O)[O-])c(C(F)(F)F)c2)C1=O
not listed: CD40, CD40 (gene 958)
inactive: all other assays above

CC[C@@H]1C[C@H](N(Cc2cc(C(F)(F)F)cc(C(F)(F)F)c2)C(C)=O)c2cc(C(F)(F)F)ccc2N1C(=O)OC(C)C
inactive: all assays above

CC[C@H](NC(=O)c1cc(F)ccc1NS(=O)(=O)c1cccc2cccnc12)c1ccccc1
inactive: all assays above

CC(C)(O)c1ccc(CNC(=O)c2cccnc2Oc2ccc3nonc3c2)cc1
inactive: all assays above
